Compound activity deposited in PubChem by several laboratories.
Compounds with a hit are over-represented: about 1.4% of the library has one in this group of screens.
MEX-5 binding = C. elegans MEX-5 TCR-2 RNA binding activity; Q9XUB2; MEX-5/FITC-TCR2 RNA binding, fluorescence polarization; hits give low values; activity score (negative = inhibition of binding), % at 10 µM; hit rate 0.38% among 300,000; AID 1832;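 active means inhibition past about -25% in most replicates, and total fluorescence under double the plate's negative control median, limit read from the data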;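 further: 0% = DMSO and -100% = 5 µM competing unlabeled TCR2 RNA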
MCL1 BIM primary = disrupts human MCL1 binding to BIM-BH3 peptide; inhibition, % at 10.9 µM; AID 2057; GST-MCL1 / FITC-Bim-BH3 fluorescence polarization; Q07820; hit rate 0.68% among 320,000;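 active means inhibition above the mean inhibition of all tested compounds plus 3 SD, set per campaign, cut at about 40% in these data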;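 further: 0% = DMSO wells and 100% = unlabeled Bim-BH3 peptide control; higher means more loss of mP so more displacement of Bim peptide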
EBV gp42 block = EBV gp42 inhibition; inhibition, % (tested at 21.74 µM); hit rate 0.42% among 220,000; AID 1085; Fluorescence polarization binding assay, mP read-out; in the data active means inhibition above about 50%
BCLXL inh = inhibitors of human Bcl-xL; hit rate 0.7% among 320,000; inhibition, % at 10.9 µM; Q07817; AID 2129; GST-Bcl-xL / FITC-Bim BH3 peptide fluorescence polarization;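 active means inhibition above the mean of all tested compounds plus 3 SD, cutoff set per campaign, cut at about 30% in these data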;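 further: 0% = DMSO wells and 100% = unlabeled Bim-BH3 peptide competitor; inhibitors lower millipolarization by displacing the labeled peptide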
GLD-1 RNA inh = GLD-1-TGE RNA interaction inhibition (C. elegans); Q17339; inhibition, % at 5.96 µM; AID 2280; purified GLD-1 + fluorescein TGE RNA, fluorescence polarization; hit rate 0.44% among 320,000;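 active means percent inhibition above a per-plate cutoff, the plate mean of test compounds plus 3 SD, cut at about 30% in these data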;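 further: 0% = DMSO wells with GLD-1 and probe and 100% = wells lacking GLD-1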
E coli Lon inh = E. coli protease La inhibition. AID 602123. P0A9M0. purified E. coli Lon protease, fluorescence polarization. inhibition, % at 7.94 µM. hit rate 0.42% among 360,000; in the data active means inhibition above about 13%, passing the limit was not always enough;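 further: 0% = enzyme with probe and DMSO and 100% = no enzyme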
Target sequence (P0A9M0 whole entry, looked up): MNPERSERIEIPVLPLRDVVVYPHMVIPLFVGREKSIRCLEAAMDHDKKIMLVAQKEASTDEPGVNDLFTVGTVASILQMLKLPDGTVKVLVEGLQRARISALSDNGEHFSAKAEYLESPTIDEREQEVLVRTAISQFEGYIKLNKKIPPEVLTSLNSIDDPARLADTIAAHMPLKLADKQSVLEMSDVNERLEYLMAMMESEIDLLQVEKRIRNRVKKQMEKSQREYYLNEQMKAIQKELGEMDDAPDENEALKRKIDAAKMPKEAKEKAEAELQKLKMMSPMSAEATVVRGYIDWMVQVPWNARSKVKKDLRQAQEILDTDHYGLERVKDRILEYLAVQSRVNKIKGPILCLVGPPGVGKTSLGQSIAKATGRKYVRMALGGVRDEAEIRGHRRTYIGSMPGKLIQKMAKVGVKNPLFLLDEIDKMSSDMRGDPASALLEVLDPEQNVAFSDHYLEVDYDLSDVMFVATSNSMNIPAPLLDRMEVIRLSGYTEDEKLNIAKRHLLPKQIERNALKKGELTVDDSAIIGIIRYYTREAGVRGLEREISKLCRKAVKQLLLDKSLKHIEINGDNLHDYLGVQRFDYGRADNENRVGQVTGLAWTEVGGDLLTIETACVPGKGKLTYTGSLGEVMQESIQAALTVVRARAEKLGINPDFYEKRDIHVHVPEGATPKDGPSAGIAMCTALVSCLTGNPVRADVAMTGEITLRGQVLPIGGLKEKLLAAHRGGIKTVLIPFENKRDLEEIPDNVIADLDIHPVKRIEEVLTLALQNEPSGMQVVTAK
Starred values were filed as active, the others as inactive; i = inactive; ? = inconclusive; / = not tested or not shown.

SMILES | MEX-5 binding | MCL1 BIM primary | EBV gp42 block | BCLXL inh | GLD-1 RNA inh | E coli Lon inh
O=C(COC(=O)c1cnccn1)Nc1ncc(Cl)cc1Cl | -7.0 | 33.2 | / | 33.9* | 21.9 | -17.6
CN(CC(=O)NCC(=O)Nc1ccc(F)cc1)C1CCS(=O)(=O)C1 (stereo not given) | / | -4.3 | / | -2.3 | 0.1 | -4.9
COCCCNC(=O)CCC(=O)NNc1nc2ccccc2c2nc(C)nn12 | -50.1* | 3.2 | 7.0 | 8.4 | 9.3 | -1.0
CCOC(=O)CN=C1CC(C)(C)CC2=C1Sc1ncnc(N(C)C)c1N2 | -20.8 | 28.8 | 43.5 | 38.3* | 13.6 | 6.0
COc1ccc(-c2coc3cc4oc(=O)cc(-c5ccccc5)c4cc23)cc1F | / | -2.7 | -13.7 | 37.3* | 3.0 | -4.3
N#Cc1ccc(C(=O)OCC(=O)Nc2ccc(S(N)(=O)=O)cc2)cc1 | 0.0 | -8.5 | -13.8 | -0.6 | -1.9 | 7.5
N#Cc1ccc(NC(=O)Cn2cnc(S(=O)(=O)N3CCc4ccccc43)c2)cc1 | -2.5 | 2.3 | / | 5.4 | 6.1 | -0.8
CCCSc1cc(NCCOC(C)=O)c([N+](=O)[O-])c2nonc12 | -1.9 | 4.6 | 1.9 | 0.6 | 0.0 | -5.3
C[C@@H]1CN([C@H](C)CO)C(=O)CCCn2cc(nn2)CO[C@H]1CN(C)C(=O)C1CC1 | / | / | / | / | / | 1.7
COc1ccc(/C(O)=C/c2nc3ccccc3n(-c3ccccc3)c2=O)cc1 | ? | -29.5 | 58.6* | -18.0 | -32.7 | -32.9
COc1ccccc1NC(=S)NNC(=O)c1cc(C)n(C)n1 | -25.8* | 3.8 | -20.1 | -0.4 | 2.9 | -4.1
NS(=O)(=O)c1ccc(NC(=O)COC(=O)c2cn(-c3ccccc3)nc2-c2ccc(F)cc2)cc1 | -29.7* | -4.8 | -2.3 | 2.2 | 9.3 | -0.7
COc1ccc(CNC(=O)c2ccc3nc(C)c(N(C)Cc4ccc(NC(C)=O)cc4)n3c2)cc1 | / | / | / | / | / | 10.3
C=CCc1cccc2cc(C(=O)Nc3ccc(S(=O)(=O)Nc4nnc(CC)s4)cc3)c(=O)oc12 | 0.6 | 4.7 | 73.1* | 8.2 | 3.5 | 0.1
COc1ccc(NC(=O)c2cc(S(=O)(=O)N3CCCC3)ccc2C)cn1 | / | 41.9* | / | 34.7* | 29.0 | 8.8
Cc1ccc(C(=O)O)cc1-c1ccc(/C=C2\SC(=O)N(CC(=O)Nc3ccccc3)C2=O)o1 | -19.3 | 18.4 | 0.4 | 11.3 | -3.7 | -2.8
CCCCN1C(=O)C(CC(=O)NCCN2CCOCC2)CC(C(=O)N2CCCCCC2)=C1C (stereo not given) | / | / | / | / | / | -10.7
O=c1c(O)c(-c2cccs2)oc2ccccc12 | -7.6 | -2.2 | 16.1 | 2.3 | 22.9 | -19.6
COc1ccc(N=Cc2c(O)n(-c3cccc(C)n3)c(=O)c3ccccc23)c(OC)c1 | -68.6* | -10.6 | -2.5 | -3.1 | -40.9 | 2.1
Oc1c(C=Nc2ccccc2Cl)[nH]c2ccccc12 | -29.0* | 28.1 | 3.0 | 39.0* | 11.5 | 9.0
Cc1nc2cc(C(=O)O)ccc2n1C1CCCCC1 | -1.9 | 5.4 | -15.9 | 0.4 | 1.9 | -7.9
N=c1c(C(=O)NCC2CCCO2)cc2c(=O)n3ccccc3nc2n1Cc1ccccc1Cl (stereo not given) | -45.6* | -0.7 | / | 0.3 | -4.8 | 9.7
COc1ccccc1-c1noc(Cn2cc(S(=O)(=O)N3CCCC3)ccc2=O)n1 | / | -13.3 | / | -8.4 | -2.9 | 2.2
COCCNC(=O)c1c[nH]c2ccc(S(=O)(=O)N(C)c3ccc(C)c(C)c3)cc2c1=O | -0.6 | -5.2 | / | 5.1 | -0.9 | 3.4
CC1(C)CC(=O)C(C(=O)C2CCN(S(=O)(=O)c3ccccc3)CC2)C(=O)C1 | 2.4 | 0.4 | -9.7 | 0.1 | -3.2 | 0.8
SMILES | MEX-5 binding | MCL1 BIM primary | EBV gp42 block | BCLXL inh | GLD-1 RNA inh | E coli Lon inh
Cc1ccc(C(=O)N/C(=C/c2ccco2)C(=O)N2CCCCCC2)cc1 | -2.3 | 10.2 | / | 11.8 | 0.1 | -9.5
O=[N+]([O-])C1C(c2ccccc2)=NOC1c1ccccc1O (stereo not given) | 0.5 | -1.7 | / | -3.5 | 7.5 | -7.0
CCOC(=O)C1=C(CSc2nc(CC)c(C)cc2C#N)OC(N)=C(C#N)C1c1ccccc1 (stereo not given) | -0.1 | -3.8 | -11.6 | 2.3 | -23.9 | -13.8
COc1ccc(N)c2c1C(=O)c1ccccc1C2=O | -1.0 | 23.2 | 1.1 | 15.7 | 14.3 | 4.0
CC(=O)NCCNc1ccc([N+](=O)[O-])cc1C#N | -41.0* | -0.9 | 3.7 | 2.3 | 2.6 | -0.7
O=C(COC(=O)CCc1c[nH]c(=O)[nH]1)Nc1ccccc1 | / | 17.9 | -15.6 | 17.5 | 13.3 | 24.0*
COC(=O)c1ccc(C)c(-n2c(=O)n(Cc3ccccc3)c(=O)c3[nH]cnc32)c1 | -2.5 | 0.5 | / | -0.3 | 1.2 | -4.0
O=C(C[n+]1ccccc1)Nc1ccccc1C(F)(F)F | 3.4 | -7.4 | / | 2.2 | 2.2 | -3.9
Cn1c(-c2ccc(C=O)s2)nc2c3ccccc3c3ccccc3c21 | 46.7 | -9.8 | 94.0* | 4.1 | -7.6 | -26.8
CCNc1nc2c(c(=O)[nH]c(=O)n2C)n1CC(C)C | 1.9 | -2.3 | 1.3 | 2.4 | 4.1 | 1.6
COc1ccc(Nc2cccccc2=O)cc1 | 0.0 | 2.3 | -3.0 | -0.1 | 3.8 | -2.7
Cc1ccc(S(=O)(=O)C(C#N)c2nc3ccccc3nc2N2CC(C)OC(C)C2)cc1C (stereo not given) | -58.9* | 9.3 | -9.3 | 10.9 | 6.2 | -11.8
Cc1ccc(S(=O)(=O)c2cc3c(=O)n4ccccc4nc3n(CCc3ccccc3)c2=N)cc1 | -32.4* | -4.0 | / | -0.4 | 4.4 | -1.1
CCOC(=O)C1ON2CCCCC2C1(O)C(F)(F)F (stereo not given) | -1.6 | 1.9 | -3.0 | -0.4 | -5.7 | -3.3
COC(=O)CC1=C(C(=O)OC)C(c2cccc(OCC(N)=O)c2)C(C#N)=C(N)O1 (stereo not given) | -0.6 | 32.7 | 30.1 | 32.0* | 16.2 | 0.7
COC(=O)CN1C(=S)N(c2ccc(OC)cc2)C(=O)/C1=C/c1ccc(N2CCOCC2)cc1 | -6.6 | -162.6 | 75.1* | -83.6 | -46.6 | -278.4
O=C(CN1c2ccccc2Sc2ccccc21)NNC(=S)Nc1ccc(Cl)cc1 | -0.9 | 5.9 | -12.7 | 9.8 | 4.1 | 3.4
CCc1ccc(/C=C2\Oc3c(ccc(O)c3CN3CCN(CCO)CC3)C2=O)cc1 | -30.0* | 48.6* | -5.0 | 51.2* | 7.5 | -32.9
Cc1c(C=O)c(Cl)n(C)c(=O)c1C#N | -18.8 | 36.3 | -3.9 | 37.4* | 20.8 | -2.5
O=C(O)CC(NC(=O)CC(c1ccccc1)c1ccccc1)c1cccc([N+](=O)[O-])c1 (stereo not given) | -0.2 | 8.3 | / | 3.0 | -2.0 | -3.0
O=c1cc(C(F)(F)F)[nH]c2ccc(C(F)(F)F)cc12 | 1.2 | -14.0 | -8.0 | -0.6 | 3.8 | -4.7
CC(=O)C1(C)OC(N)=C(C#N)C(c2ccccc2)C1(C#N)C#N (stereo not given) | -13.1 | 36.8 | -0.2 | 42.9* | 26.5 | -9.2
N=c1c(C(=O)NC2CCCCC2)cc2c(=O)n3ccccc3nc2n1CCc1ccccc1 | -25.8* | 6.5 | / | 10.7 | 1.1 | 2.6
